Assay results from paper PMC4336329 (PLoS ONE, 2015).
About 14,000 (4.5%) of roughly 310,000 compounds showed an effect of 50% or more. The effect is printed as a negative number. Many of the other results were omitted from the sample, so strong results are more common in it than they were.

Target: human ether-à-go-go-related gene (hERG) potassium channel (human, UniProt Q12809)
Experiment: primary screen, population patch clamp on CHO cells stably expressing hERG; higher = less effect of the substance
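Further: peak tail current of the secondary pulse compared with the same well before compound.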

human ether-à-go-go-related gene (hERG) potassium channel, sequence (Q12809 whole entry, looked up): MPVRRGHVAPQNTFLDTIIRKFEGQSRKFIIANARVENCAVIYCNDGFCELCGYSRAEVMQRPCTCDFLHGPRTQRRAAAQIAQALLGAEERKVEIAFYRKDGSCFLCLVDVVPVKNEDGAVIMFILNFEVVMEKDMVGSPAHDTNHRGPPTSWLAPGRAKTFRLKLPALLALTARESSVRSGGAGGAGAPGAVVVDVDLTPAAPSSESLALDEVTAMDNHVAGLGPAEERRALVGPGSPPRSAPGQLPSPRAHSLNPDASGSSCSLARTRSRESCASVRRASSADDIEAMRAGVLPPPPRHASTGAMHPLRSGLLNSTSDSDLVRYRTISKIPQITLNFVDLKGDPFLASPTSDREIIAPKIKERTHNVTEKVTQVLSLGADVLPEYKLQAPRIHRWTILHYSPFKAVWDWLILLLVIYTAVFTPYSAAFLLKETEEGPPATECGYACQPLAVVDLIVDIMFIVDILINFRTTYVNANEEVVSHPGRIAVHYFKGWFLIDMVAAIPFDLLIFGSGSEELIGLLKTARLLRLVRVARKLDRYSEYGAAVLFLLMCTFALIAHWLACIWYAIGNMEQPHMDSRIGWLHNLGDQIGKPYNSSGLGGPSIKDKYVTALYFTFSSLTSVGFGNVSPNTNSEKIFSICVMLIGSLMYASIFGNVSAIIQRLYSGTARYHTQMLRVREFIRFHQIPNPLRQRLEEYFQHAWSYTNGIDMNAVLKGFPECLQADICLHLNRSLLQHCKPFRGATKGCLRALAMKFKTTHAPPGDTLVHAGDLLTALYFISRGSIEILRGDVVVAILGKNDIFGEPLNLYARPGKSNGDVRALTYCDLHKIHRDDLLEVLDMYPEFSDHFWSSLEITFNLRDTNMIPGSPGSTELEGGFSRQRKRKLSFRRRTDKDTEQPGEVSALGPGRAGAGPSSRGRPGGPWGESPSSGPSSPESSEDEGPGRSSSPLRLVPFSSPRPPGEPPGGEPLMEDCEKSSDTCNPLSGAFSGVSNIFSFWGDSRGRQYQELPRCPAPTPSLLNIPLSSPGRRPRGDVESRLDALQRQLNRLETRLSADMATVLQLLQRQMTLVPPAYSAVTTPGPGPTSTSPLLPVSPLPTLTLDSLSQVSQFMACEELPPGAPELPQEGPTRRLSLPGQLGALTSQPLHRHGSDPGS

Structure (SMILES)	hERG current change (%, negative = inhibition) at 10uM
O=C(c1ccccc1Cl)N1CCN(Cc2ccc3c(c2)OCO3)CC1	-21.1%
CC(C)(CO)NCc1ccccc1OCC(=O)Nc1ccccc1	-14%
c1ccc(COc2ccc(OCCn3cncn3)cc2)cc1	4.65%
Cc1ccc2nc(N(CCN(C)C)C(=O)c3cc(Cl)sc3Cl)sc2c1.Cl	7.55%
COc1ccc(S(=O)(=O)n2cccc2)c(OC)c1	5.65%
COCc1c(C(=O)NCC2COc3ccccc3O2)oc2ccccc12 (stereo not shown)	-30.1%
COc1ccc(CN2CCN(Cc3ccccc3)CC2)c(OC)c1	-69.9%
COc1ccc(C(CCN2CCCCC2)c2c(OC)cc(OC)c3c(-c4ccccc4)cc(=O)oc23)cc1 (stereo not shown)	-55.1%
O=C(CN1CCN(Cc2ccc(Cl)cc2)CC1)N/N=C/c1c[nH]c2ccccc12	-52.9%
CC(=O)c1cnc(Nc2nc(C)c3ccccc3n2)nc1C	17.3%
Cc1ccc(CN2CCC(n3nccc3NC(=O)CCOc3ccccc3)CC2)cc1C	-48.2%
Cc1cc(C)c2nc(N3CCCN(C(=O)c4cnccn4)CC3)c(C#N)cc2c1	-38.5%
NC(=O)c1ccc(-n2nnnc2SCC(=O)Nc2ccccc2)cc1	14.3%
COc1ccccc1C(=O)Nc1nnc(S(=O)(=O)N2CCCCCC2)s1	3.54%
COc1ccc(N2CC(C(=O)NCCC3=CCCCC3)CC2=O)c(OC)c1 (stereo not shown)	-4.67%
O=C(COc1ncnc2ccccc12)Nc1ccc(Cl)c([N+](=O)[O-])c1	-7.85%
Cc1cc(C)n(-c2cc(N3CCN(S(=O)(=O)c4ccc(C)c(C)c4)CC3)ccc2[N+](=O)[O-])n1	15%
CSc1sc(C)cc1/C=N/O	6.46%
COc1cc(OC)cc(OC(=O)C2CCN(C(=O)c3ccc(F)cc3)CC2)c1	-7.47%
CCOc1cc(NC(=O)c2ccco2)c(OCC)cc1NC(=O)COc1ccccc1C	26.4%
COc1ccc(/C=C/C(=O)Nc2ccccc2C(=O)NCC(c2ccc(OC)cc2)N(C)C)cc1 (stereo not shown)	-49.6%
Cc1ccc(NC(=S)N(CCCN2CCOCC2)Cc2cccs2)c(C)c1	-11.7%
CC(=O)O[C@H]1CC[C@@]2(C)C(CCC3C2CC[C@]2(C)OC(=O)CCC32)C1 (stereo partly shown)	-10.7%
C=CCNC(=S)N1CCN(CCN=Cc2c(C)[nH]n(-c3ccc([N+](=O)[O-])cc3)c2=O)CC1	-72.1%
COc1ccc(C2CC(c3ccc(Br)cc3)=NN2C(=O)CCC(=O)O)cc1OC (stereo not shown)	9.97%
COc1cccc(N2CCN(S(=O)(=O)c3cc4c(cc3Cl)NC(=O)CO4)CC2)c1	12%
CCC(=O)N1CCN(c2nnc(-c3ccccc3)c3ccccc23)CC1	-13.5%
O=C1CN=C(c2ccc(Br)cc2)c2c(sc3c2CCCC3)N1CCN1CCCCC1	-64.4%
